A selection: hits, their analogues and other compounds. The true share with any hit is near 9.9%.
SW480 rerep: DNA re-replication induction in SW480 cells; SW480 DNA re-replication, Hoechst DNA content imaging, 48 h; Potency, µM (series often up to 46.1 µM), inactives show at the top dose re-replication activation, usual class: activators; actives 1.8% (n = 340,000); further: potency means the concentration at half of the fitted maximal effect; % of control where 0% means no effect; nearly all actives have a fitted effect of over 55% in size
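Hoechst fluorescence of nuclei (405 nm excitation, 500-530 nm emission) measured by plate-scanning imager after 48 hr compound exposure at 37 C; re-replication scored as increased number of nuclei with elevated intensity.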
KB-V1 cytotox: kills drug-selected multidrug resistant KB-V1 cells; KB-V1 MDR cells viability, CellTiter-Glo, 72 h; Potency, µM (series often up to 46.1 µM), most hits filed as cytotoxic; actives 3.4% (n = 400,000); further: potency means the concentration at half of the fitted maximal effect; on the % scale 0 is the no-effect control and ±100 the full control effect; nearly all actives have a fitted effect of over 60% in size
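Cytotoxicity toward P-gp-expressing KB-V1 cells was determined as loss of CellTiter-Glo luminescence after 72 h at 37 degrees C. Compounds were tested in quantitative HTS format across a concentration range, with curves fitted to normalized data.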
IL1B secr inh: blocks inflammasome-driven IL-1 beta release. THP-1 LPS/ATP IL-1B secretion, AlphaLISA, 16 h; hits give low values. activity change, % at 57.5 µM. actives 4.7% (n = 360,000). AID 743279; in the data active means activity change below about -50%; inconclusive means mostly about -30% to -49%; further: on the % scale 0 is the no-effect control and ±100 the full control effect
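Secreted IL-1B measured by AlphaLISA bead assay after 16 h compound exposure of THP-1 cells; compounds (final up to 57.5 uM) added 1 h before LPS (250 ng/mL) and ATP (1.25 mM) stimulation; lower signal means less secretion.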
MCF10A rerep: inducers of DNA re-replication in MCF 10A breast cells. AID 624296. MCF 10A DNA re-replication, Hoechst nuclear intensity, 48 h. actives 2.9% (n = 350,000). Potency, µM (doses to about 46.1 µM), without a hit: at the highest dose activity, positive = re-replication, most hits filed as activators; further: potency means the concentration at half of the fitted maximal effect; % of control where 0% means no effect; nearly all actives have a fitted effect of over 50% in size
KB-3-1 tox: kills parental KB-3-1 adenocarcinoma cells | KB-3-1 viability, CellTiter-Glo ATP luminescence, 72 h | Potency, µM (doses to about 46.1 µM), most hits filed as cytotoxic | actives 1.4% (n = 400,000) | AID 1347075; further: potency means the concentration at half of the fitted maximal effect; on the % scale 0 is the no-effect control and ±100 the full control effect; nearly all actives have a fitted effect of over 60% in size
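KB-3-1 parental drug-naive adenocarcinoma cells in DMEM/10% FBS, incubated 72 h at 37 C with pin-transferred compounds across a concentration series. Viability by CellTiter-Glo luminescence; concentration-response curves fitted after normalization.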
Active calls of the source: *; i = inactive; ? = inconclusive; · = not tested or not shown; [ ] = remark or other dose. Unless noted, the call rests on the fitted dose curve; in most records, active means well fitted curve in the direction sought with a large enough effect; inconclusive means small, poorly fitted or top-dose-only effect, or another doubt; inactive means no such curve, though single readings can be large; an effect the other way counts as inactive or inconclusive.

SMILES	SW480 rerep	KB-V1 cytotox	IL1B secr inh	MCF10A rerep	KB-3-1 tox
Cc1cc(C(=O)Nc2nc3ccc(Cl)cc3s2)nn1C	6.51µM*	?	·	0.0%	i
COc1ccc(OC)c(S(=O)(=O)NC2CCSc3ccccc32)c1 (stereo not given)	44.4%	i	20.0	-1.4%	i
C[C@H]1OC(OC2C(O)[C@@H](O)C(OC3C(O)[C@@H](O)C(O)O[C@@H]3CO)O[C@@H]2CO)[C@H](O)C(O)C1N[C@H]1C=C(CO)[C@@H](O)[C@H](O)C1O (stereo not given in full)	-6.5%	·	·	-4.0%	·
Cc1ccc(S(=O)(=O)NCC(=O)NCC(=O)OCc2c(F)cccc2Cl)cc1	18.4µM*	i	18.5	8.8%	i
CCOC(=O)CCNC(=O)N1CCCC(C(=O)c2cccc(OC(C)C)c2)C1 (stereo not given)	5.3%	?	20.1	13.8%	i
COc1ccnc(CSC(N)=Nc2ccc(F)cc2)c1	?	?	-98.5*	12.2%	?
N=c1ccn(Cc2ccc(F)cc2)cc1	-4.3%	i	14.9	13.2%	5.8µM*
COc1ccccc1N1CCN(CCN2C(=O)C3CCCCN3C2=O)CC1 (stereo not given)	-3.7%	i	15.0	-0.7%	i
O=C(Nc1nnc(SCc2ccc(F)cc2)s1)C1Cc2ccccc2CN1C(=O)c1ccco1 (stereo not given)	1.7%	i	-78.0*	?	i
COc1ccccc1CCNC(=O)C(=O)NCC(c1ccco1)S(=O)(=O)c1ccc(F)cc1 (stereo not given)	·	i	·	·	i
COc1cc(OC)c(NC(=O)Cn2c(=O)cc(C)c3c(C)nn(-c4ccc(C)cc4)c32)cc1Cl	·	i	·	·	i
COc1ccc(C2NCCc3cc(OC)c(OC)cc32)cc1OC (stereo not given)	4.2%	i	-3.3	0.0%	i
Cc1ccc(S(=O)(=O)CCSc2nc(C)cc(C)c2C#N)cc1	-1.3%	?	0.0	5.3%	i
Cc1ccc(S(=O)(=O)Nc2cccc(C(=O)NCC(c3ccco3)N3CCCCC3)c2)cc1F (stereo not given)	0.2%	?	-66.1*	?	i
Fc1ccc(-c2nnc3ccc(N4CCc5ccccc5C4)nn23)cc1	-6.0%	?	-89.3*	4.0%	i
CN(C)S(=O)(=O)c1cc(NC(=O)CSc2nn(-c3ccc(Cl)cc3)c(=S)s2)ccc1Cl	16.4%	16.4µM*	-28.5	7.3%	?
Cc1occc1C(=O)NN1C(=O)C2C3CCC(O3)C2C1=O (stereo not given)	-3.1%	i	-0.9	-0.2%	i
O=C(CSc1nc(-c2ccccc2)cc(C(F)(F)F)n1)NCc1cccs1	1.8%	i	-5.1	6.51µM*	i
COc1ccc(CC2(CO)COc3ccccc3C2=O)cc1 (stereo not given)	16.4µM*	13µM*	24.5	?	?
COc1cc2c(cc1OC)C(C)N(C(=O)c1nccnc1C(=O)O)CC2 (stereo not given)	0.9%	i	4.0	-1.4%	i
CSc1nc(N)nc(SCC(=O)C(C)(C)C)c1C#N	0.6%	i	-14.2	?	i
CC1(C)CCC[C@@]2(C)CC=C(C(=O)O)[C@@H]3C[C@]312	-13.7%	i	27.8	?	i
OCCNCc1ccc(OCc2ccc(Cl)cc2Cl)cc1	4.11µM*	i	-97.8*	?	i
CCCCc1nc(NCCNC(=O)c2ccccc2)c(C#N)c2c1CSC(C)(C)C2	?	?	-22.5	?	i
O=C(OCC(=O)N1CCOCC1)c1cc(F)c(F)cc1Cl	-2.1%	i	34.7	-19.6%	i
SMILES	SW480 rerep	KB-V1 cytotox	IL1B secr inh	MCF10A rerep	KB-3-1 tox
COc1ccccc1C(C(=O)c1ccccc1)c1ccc(O)cc1 (stereo not given)	·	i	?	·	i
COc1cccc(-c2cc(C(=O)N3CCCCC3C)no2)c1 (stereo not given)	-1.9%	i	23.4	-0.4%	i
CCC(=O)Nc1cc2nn(-c3ccc(OC)cc3)nc2cc1C	-1.4%	i	-23.5	1.7%	i
O=C(CNC1CCCCC1)NN=C(c1ccccc1)c1ccccc1	-0.2%	?	-63.8*	5.6%	i
Cc1ccc(C(=O)Nc2ccccc2C(=O)N2CC3(C)CC2CC(C)(C)C3)cc1 (stereo not given)	?	?	-29.6	25.9µM*	i
O=C(NN1C(=O)c2ccccc2NC1c1ccc([N+](=O)[O-])o1)c1ccc([N+](=O)[O-])cc1 (stereo not given)	?	?	-103.8*	?	i
CCc1cccc(C)c1NC(=O)CN1CCN(S(=O)(=O)c2ccc(C(C)(C)C)cc2)CC1	-33.0%	i	?	?	i
Cc1ccc2nc(-c3ccc(NC(=S)NC(=O)C(C)C)cc3)sc2c1	3.3%	i	?	2.4%	i
CC(=O)N1CCc2c(sc3c2c(=O)n(-c2cc(Cl)ccc2C)c(=O)n3Cc2ccccc2F)C1	·	i	·	·	i
Cc1cc2[nH]c3ccccc3c2c(C)n1	8.7%	16.4µM*	-94.2*	?	?
Cc1ccc(S(=O)(=O)c2c(CO)c(-c3ccccc3)nn2C)cc1	?	14.6µM*	24.9	-0.7%	?
CCn1c(NC(=O)c2ccc(C)cc2)c2ccccc2nc1=O	-2.5%	11.6µM*	?	7.5%	i
COc1ccc(NC(=O)Cn2nnc(-c3ccccc3NS(=O)(=O)c3ccc(OC)cc3)n2)cc1	14.4%	?	40.4	?	?
N/C(=N\c1nc(CSc2nc3ccccc3s2)cc(=O)[nH]1)Nc1ccc(F)cc1	12.8%	i	4.5	?	11.6µM*
CCC(=O)Nc1ccc(SC#N)cc1C	20.7%	?	-101.1*	?	i
Cc1ccc(Cn2c(SCC(=O)NCc3ccco3)nc3ccsc3c2=O)cc1	-12.8%	i	-10.9	-0.9%	i
CCc1cc(SC#N)cc(C)c1N	-1.5%	i	-92.6*	?	i
Cc1ccsc1/C=C(\C(=O)c1ccc(OC(C)C)cc1)c1nc2ccccc2o1	8.2µM*	?	-66.7*	17.9%	i
Cc1nc2cc(NCc3ccccc3O)ccc2n1Cc1ccccc1	10.2%	?	-54.5*	13.3%[9.22 µM]	i
Cc1c(Nc2nc3ccccc3nc2NS(=O)(=O)c2cccc(Cl)c2)c(=O)n(-c2ccccc2)n1C	-3.3%	i	0.5	?	i
CC(C)Cn1c(=O)c2c(nc3n2CC(C)CN3Cc2ccccc2)n(C)c1=O (stereo not given)	?	i	-11.9	-0.4%	i
Cc1cccc2cc(C#N)c(NCc3ccccc3)nc12	?	i	40.7	23.1µM*	i
Cn1nc(C(=O)NCCCN2CCCCC2)c2c1-c1ccccc1S(=O)(=O)C2	-14.6%	i	20.4	5.8%	i

Assay outcomes from PubChem BioAssay.
